Laboratory results from PubChem BioAssay AID431 (Sanford-Burnham Center for Chemical Genomics, 2006).
About 1,100 (1.7%) of roughly 63,000 compounds were called active. Shown is part of a subset that was picked to be rich in actives. Entries with a potency or affinity are not part of this list. A number with no mark means an inactive call.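 How the source made its calls: active means compounds whose percent cytotoxicity in the single-dose primary screen, scaled between solvent and toxic-drug controls, exceeds 50; inactive means the rest.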

Assay: viability loss of HPDE-C7K cells – cell-based, fluorescence, HTS, primary screen (AID 431);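 further: 0% = DMSO solvent wells and 100% = doxorubicin-treated wells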
Conditions: HPDE-C7K KRASV12 cells, Alamar Blue viability, 48 h; at 10 µM; stronger effect = higher value

| SMILES | cytotoxicity |
| --- | --- |
| CCOC(=O)c1oc2ccc(Br)cc2c1CSc1nnc(C)s1 | -7.5% |
| Cc1ccc(C(c2nnnn2C(C)(C)C)N(Cc2ccco2)Cc2cccs2)cc1 (stereo unspecified) | 1.5% |
| CCN(CC)S(=O)(=O)c1cccc(-c2nnc(SCC(=O)NC)n2CCc2ccccc2)c1 | -3% |
| COC(=O)c1c(NC(=O)CSc2nc3c(c(=O)n(C)c(=O)n3C)n2C(C)C)sc(C)c1C | -14% |
| CSc1cccc(NC(=O)CSc2nc3ccccc3o2)c1 | -18.9% |
| CCSC1=C(C#N)C(c2cccs2)C(C(=O)OC)=C(C)N1 (stereo unspecified) | 15.4% |
| O=C(Nc1cccc(NC(=O)N2CCN(c3ccccc3)CC2)c1)N1CCN(c2ccccc2)CC1 | 61.3% (active) |
| COC(=O)c1ccccc1NC(=O)c1ccc(COc2ccccc2)o1 | 10.5% |
| COc1cc2ccccc2cc1C(=O)Nc1ccc(N2CCN(C)CC2)cc1 | 65.5% (active) |
| COc1cc(SC)ccc1C(=O)Nc1ccccc1C#N | 28.3% |
| CCOC(=O)c1[nH]c2ccc(OCC)cc2c1NC(=O)CN1CCN(c2ccccc2)CC1 | 7.4% |
| c1ccc(-c2nc(N3CCCCCC3)nc(-n3ccnc3)n2)cc1 | -10.1% |
| COC(=O)C(NC(C)=O)(Nc1ccc(Br)cc1)C(=O)OC | 53.3% (active) |
| COC(=O)c1ccc(OC(=O)c2ccco2)cc1 | -32.6% |
| CN1CCN(c2nc(-c3ccccc3)c3cc(Cl)ccc3n2)CC1 | 29.7% |
| N#Cc1nc(-c2ccc(OCc3ccc(Cl)cc3)cc2)oc1N1CCOCC1 | -19.7% |
| CCOC(=O)c1c(C)oc2c1c(C(c1cccnc1)N1CCN(C)CC1)c(O)c1ccccc12 (stereo unspecified) | 125% (active) |
| CCOC(=O)C1CCN(C(=O)C2CC(=O)N(c3ccc(C)cc3)C2)CC1 (stereo unspecified) | -13.4% |
| COc1ccc(C2CC(c3c(O)cc(C)oc3=O)=NCCS2)c(OC)c1 (stereo unspecified) | 69.2% (active) |
| O=C1c2oc3ccc(F)cc3c(=O)c2C(c2ccncc2)N1CCN1CCOCC1 (stereo unspecified) | -11.5% |
| CCCCCC/C(=N/O)c1ccccn1 | 51.6% (active) |
| COc1ccc(NC2C=CS(=O)(=O)C2)c(OC)c1 (stereo unspecified) | 4.8% |
| Cc1nc2ccc(N)cc2s1 | -7.6% |
| CCN(CC)C(=O)CSC1=C(C#N)C(c2ccco2)C(C(=O)OCCOC)=C(C)N1 (stereo unspecified) | -15.8% |
| CCOc1ccc(Cn2c(=O)oc3ccc(C)cc32)cc1OC | -2.4% |
| CC(=O)c1sc(NC(=O)c2ccco2)nc1-c1ccccc1 | 6.3% |

| SMILES | cytotoxicity |
| --- | --- |
| Cc1ccc(C(=O)N(CC(=O)NC2CCCC2)Cc2cccs2)s1 | 5.4% |
| Cc1nnc2sc(-c3cccc(NC(=O)c4cccnc4)c3)nn12 | -1% |
| CCn1c(SCC(=O)c2cc(OC)ccc2OC)nc2c1c(=O)n(C)c(=O)n2C | -4.8% |
| Cc1ccc(Nc2cccccc2=O)cc1 | -1.6% |
| O=C(Nc1nc2c(s1)CCCC2)c1cc2n(n1)C(C(F)(F)F)CC(C1CC1)N2 (stereo unspecified) | 52.5% (active) |
| C=CCn1sc(N)c(C(=O)OCC)c1=S | 9% |
| Cc1cc(CN2C(=O)c3ccccc3C2=O)no1 | -13.3% |
| COC(=O)c1ccc(OCC(=O)c2ccc(O)cc2O)cc1 | 0.1% |
| Cc1ccc2[nH]c(=O)c(CN(Cc3ccccc3)Cc3nnnn3C3CCCC3)cc2c1 | 47.8% |
| COc1ccc(-c2nnc(-c3cccs3)o2)cc1OC | 7.2% |
| CCOC(=O)c1c(-c2cccs2)csc1NC(=O)CCCC(=O)O | 25.9% |
| Cc1ccc(NC(=O)CCNS(=O)(=O)c2ccc3c(c2)oc(=O)n3C)cc1 | -10.2% |
| C=CCn1c(SCC(=O)NCc2ccco2)nc2sc3c(c2c1=O)CCCCC3 | 6% |
| CN(C)CCOc1nc(-c2ccccc2)nc2c1oc1ccccc12 | 56.8% (active) |
| Cc1c(/C(O)=C2/C(=O)C(=O)N(CCN3CCOCC3)C2c2cccnc2)cnn1-c1ccccc1 (stereo unspecified) | -12.5% |
| CCOC(=O)C1CCCN(c2nc3ccccc3nc2C(C#N)C(=O)OC(C)COC)C1 (stereo unspecified) | 31.8% |
| O=C(c1cc(-c2ccccn2)nc2c(Cl)cccc12)N1CCN(C(=O)C2CCCO2)CC1 (stereo unspecified) | 0.1% |
| Cc1ccc(NC(=O)CN2C(=O)COc3ccc(C)cc32)nc1 | 5.6% |
| CCN1C(=O)c2cccc3c(NC(=O)c4cccc(N5C(=O)CCC5=O)c4)ccc1c23 | -10.7% |
| COc1cc(-c2csc(C)n2)ccc1O | -3.1% |
| Cc1ccc(C)c(NC(=O)CN(C)S(=O)(=O)c2ccc(F)cc2)c1 | -4.8% |
| OCCN1CCN(c2nc(-c3ccccc3)c3cc(Cl)ccc3n2)CC1 | 130% (active) |
| COc1cc(/C=C/C2=NC(=O)C(C)(C)O2)ccc1O | 32.6% |
| CC(C)C(=O)NC(c1ccco1)c1ccc2cccnc2c1O (stereo unspecified) | -36.3% |
| O=c1/c(=C\c2cccnc2)sc2nc3ccccc3n12 | -13.6% |
| COc1cc(NC(=O)Nc2ccccc2OC)c(OC)cc1NC(=O)CN1CCCCC1 | 48.5% |

| SMILES | cytotoxicity |
| --- | --- |
| Cc1cccc(-n2c(SCC(=O)Nc3nonc3C)nnc2-c2ccoc2C)c1 | -13.8% |
| CCn1c(=O)c(C(=O)Nn2c(C)nc3ccccc3c2=O)c(O)c2ccccc21 | 17.6% |
| CCOc1ccccc1N1CCN(C(=O)Nc2cccc(Cl)c2)CC1 | -2.1% |
| Cc1ccccc1S(=O)(=O)Cc1ccc(C(=O)N2CCN(c3ncccn3)CC2)o1 | -21.5% |
| CCn1c(SCC(=O)Nc2nc(-c3ccc(C)cc3)cs2)nnc1-c1ccccc1O | 46.4% |
| O=C(COc1ccccc1)NCCSc1ccccc1 | 0% |
| CCC(Sc1nc2cc3c(cc2c(=O)n1Cc1ccco1)OCO3)C(=O)Nc1ccccc1OC (stereo unspecified) | -11.9% |
| COc1ccc(C(=O)CSC2=C(C#N)C3(CCCCC3)C(C#N)=C(N)N2)cc1 | 30.1% |
| Cc1ccc(C2CC(=O)NC(SCc3ccccc3)=C2C#N)o1 (stereo unspecified) | 9% |
| Cc1ccc(C2(C(F)(F)F)NC(=O)N3CCCN=C3S2)cc1 (stereo unspecified) | -10.2% |
| COc1cc(C(=O)Nc2cccc(-c3nc4cc(C)ccc4o3)c2C)cc(OC)c1OC | 14.3% |
| NS(=O)(=O)c1ccc(NC(=O)CSC2CCCCC2)cc1 | -3.7% |
| CCOc1ccc(C2CC(c3ccc(F)cc3)n3ncnc3N2)cc1 (stereo unspecified) | 3.1% |
| N#Cc1nc(-c2ccc(F)cc2)oc1N1CCCC1 | 3.4% |
| CCOC(=O)N1CCN(C(=O)Nc2ccc(Cl)cc2Cl)CC1 | 0.2% |
| CC(c1ccccc1)n1cc(C(=O)NCc2ccccn2)nn1 (stereo unspecified) | -7.5% |
| CCOc1ccc(-n2c(=O)cc(N3CCN(c4ccccc4)CC3)[nH]c2=O)cc1 | 7.9% |
| O=C(NC1CCCCC1)c1ccc(S(=O)(=O)NCc2ccco2)cc1 | -0.5% |
| COc1ccc(CCNc2nc(-c3sc(N)nc3C)cs2)cc1OC | 16.4% |
| CCOC(=O)c1cccc(NC(=O)CSc2nc3ccccc3c(=O)n2CC)c1 | -11.5% |
| O=C1CC(N2CCN(c3ccc(S(=O)(=O)N4CCCC4)cc3)CC2)C(=O)N1c1ccc(F)cc1 (stereo unspecified) | -0.7% |
| Oc1ccc(-c2nc(-c3ccc(O)c(O)c3)cs2)cc1 | 79.5% (active) |
| c1coc(-c2nc3nc4ccccc4n3nc2-c2ccco2)c1 | 67.4% (active) |
| O=C(Cn1c(=O)oc2ccccc21)N1CCCCC1 | -21% |
| COc1ccccc1OCC(O)Cn1c(Br)nc2c1c(=O)[nH]c(=O)n2C (stereo unspecified) | -3.5% |
| CCn1cc(C(=O)NCC2CCCO2)c(=O)c2cc(S(=O)(=O)N(C)C3CCCCC3)ccc21 (stereo unspecified) | 13.1% |

| SMILES | cytotoxicity |
| --- | --- |
| c1ccc(CNc2nc3ccccc3[nH]2)cc1 | -13.8% |
| COc1ccc2[nH]c(=O)c(CN(C(=O)COc3ccccc3)C(C)C)cc2c1 | -31.9% |
| COc1ccc(OC)c(S(=O)(=O)N(C)CC(=O)N2CCN(c3cccc(Cl)c3)CC2)c1 | -14.2% |
| COc1ccc(CNC(=O)c2cc(-c3ccco3)on2)cc1 | -5.9% |
| COc1ccc(-n2c(SCCC#N)nnc2-c2cc(Cl)ccc2OC)cc1Cl | 54.3% (active) |
| O=C(O)C1C2C=CC3(CN(Cc4ccco4)C(=O)C13)O2 (stereo unspecified) | 1.9% |
| Cc1cccc(N2CCN(C(=O)c3ccc(Cl)c(S(=O)(=O)NCc4ccco4)c3)CC2)c1C | 55.9% (active) |
| COc1ccc(-c2n[nH]c(C)c2-c2cnn(-c3ccccc3)c2)c(O)c1 | 29.6% |
| Cc1noc(C)c1S(=O)(=O)Nc1ccc(C(=O)N2CCN(c3ccc(Cl)cc3)CC2)cc1 | -5.4% |
| O=C(NCCc1cn2ccccc2n1)c1ccc(Br)o1 | -1.7% |
| Cc1cc(C(=O)CSc2nnc(Nc3ccccc3)s2)c(C)n1CC1CCCO1 (stereo unspecified) | 1.1% |
| Cc1nc(N2CCCC2)c2nnn(Cc3ccccc3Cl)c2n1 | -7.7% |
| CCSc1nnc([C@@H]2CCCN2C(=O)OC(C)(C)C)o1 | -8.4% |
| COc1ccc(-c2coc3c(CN4CCCCC4)c(O)c(CN4CCCCC4)c(O)c3c2=O)cc1 | 54.7% (active) |
| COc1ccc(C2=NOC(CN3C(=O)c4ccccc4S3(=O)=O)C2)cc1 (stereo unspecified) | -0.1% |
| C=CCNc1nnc(SC2CC(=O)N(c3ccc(OC)cc3)C2=O)s1 (stereo unspecified) | 77.3% (active) |
| CCOC(=O)c1cc2c(ccn2C)n1CC(=O)N1CCN(c2ccc(F)cc2)CC1 | -18.9% |
| COc1ccc(C2C3=C(CCCC3=O)Nc3nc(SCc4ccccc4)nn32)cc1OC (stereo unspecified) | -8.6% |
| COCCCN1C(=O)c2[nH]nc(-c3ccccc3O)c2C1c1ccc(Cl)cc1 (stereo unspecified) | 62.9% (active) |
| Cc1cnc(NC(=O)CSc2ncc(-c3ccccc3)n2Cc2ccco2)s1 | -4.7% |
| COc1cc(C(=O)Nc2ccc(NC(=O)c3ccco3)nc2)cc(OC)c1OC | -3.4% |
| O=C(O)CCC(=O)OCC1CCCO1 (stereo unspecified) | -8.8% |
| O=C(CN1C(=O)NC2(CCCc3ccccc32)C1=O)N1CCc2ccccc2C1 (stereo unspecified) | -21.3% |
